Data on 36 molecules can be found in publication PMC9911399, “Two distinct binding modes provide the RNA-binding protein RbFox with extraordinary sequence specificity”.

T1: RBFOX1 RRM RbFoxmut (Fox-RRM*) (Homo sapiens, UniProt Q9NWB1 109-208, R118D;E147R;N151S;E152T)
T1 sequence: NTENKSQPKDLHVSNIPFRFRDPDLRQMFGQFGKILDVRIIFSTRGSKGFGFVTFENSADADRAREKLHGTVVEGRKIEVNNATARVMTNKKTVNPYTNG

B1: GCACCGG (DNA:RNA)
RNA: GGGAGACCGGAAUUCAGAUUGUCCGCACCGGUUAAAUCCCGUCGUAGCCACCA
DNA 1: CAATCTGAATTCCGGTCTCCC
DNA 2: TGGTGGCTACGACGGGATT
B2: GCAUCUG (DNA:RNA)
RNA: B1 RNA with C28U, G30U
DNA 1: CAATCTGAATTCCGGTCTCCC
DNA 2: TGGTGGCTACGACGGGATT
B3: GCACCGC (DNA:RNA)
RNA: B1 RNA with G31C
DNA 1: CAATCTGAATTCCGGTCTCCC
DNA 2: TGGTGGCTACGACGGGATT
B4: CGCAUCG (DNA:RNA)
RNA: B1 RNA with G25C, C26G, A27C, C28A, C29U, G30C
DNA 1: CAATCTGAATTCCGGTCTCCC
DNA 2: TGGTGGCTACGACGGGATT
B5: GCAAUCG (DNA:RNA)
RNA: B1 RNA with C28A, C29U, G30C
DNA 1: CAATCTGAATTCCGGTCTCCC
DNA 2: TGGTGGCTACGACGGGATT
B6: GCAUCCG (DNA:RNA)
RNA: B1 RNA with C28U, G30C
DNA 1: CAATCTGAATTCCGGTCTCCC
DNA 2: TGGTGGCTACGACGGGATT
B7: GCAUCAG (DNA:RNA)
RNA: B1 RNA with C28U, G30A
DNA 1: CAATCTGAATTCCGGTCTCCC
DNA 2: TGGTGGCTACGACGGGATT
B8: GAAUCGG (DNA:RNA)
RNA: B1 RNA with C26A, C28U
DNA 1: CAATCTGAATTCCGGTCTCCC
DNA 2: TGGTGGCTACGACGGGATT
B9: GCAUCAA (DNA:RNA)
RNA: B1 RNA with C28U, G30A, G31A
DNA 1: CAATCTGAATTCCGGTCTCCC
DNA 2: TGGTGGCTACGACGGGATT
B10: GCAUCGG (DNA:RNA)
RNA: B1 RNA with C28U
DNA 1: CAATCTGAATTCCGGTCTCCC
DNA 2: TGGTGGCTACGACGGGATT
B11: GCAUCAC (DNA:RNA)
RNA: B1 RNA with C28U, G30A, G31C
DNA 1: CAATCTGAATTCCGGTCTCCC
DNA 2: TGGTGGCTACGACGGGATT
B12: GCAUCGC (DNA:RNA)
RNA: B1 RNA with C28U, G31C
DNA 1: CAATCTGAATTCCGGTCTCCC
DNA 2: TGGTGGCTACGACGGGATT
B13: AGAGCGA (DNA:RNA)
RNA: B1 RNA with G25A, C26G, C28G, G31A
DNA 1: CAATCTGAATTCCGGTCTCCC
DNA 2: TGGTGGCTACGACGGGATT
B14: CCCUUUC (DNA:RNA)
RNA: B1 RNA with G25C, A27C, C28U, C29U, G30U, G31C
DNA 1: CAATCTGAATTCCGGTCTCCC
DNA 2: TGGTGGCTACGACGGGATT
B15: UACGGGG (DNA:RNA)
RNA: B1 RNA with G25U, C26A, A27C, C28G, C29G
DNA 1: CAATCTGAATTCCGGTCTCCC
DNA 2: TGGTGGCTACGACGGGATT
B16: CCGCCGG (DNA:RNA)
RNA: B1 RNA with G25C, A27G
DNA 1: CAATCTGAATTCCGGTCTCCC
DNA 2: TGGTGGCTACGACGGGATT
B17: AGGCCUA (DNA:RNA)
RNA: B1 RNA with G25A, C26G, A27G, G30U, G31A
DNA 1: CAATCTGAATTCCGGTCTCCC
DNA 2: TGGTGGCTACGACGGGATT
B18: AGAGUUC (DNA:RNA)
RNA: B1 RNA with G25A, C26G, C28G, C29U, G30U, G31C
DNA 1: CAATCTGAATTCCGGTCTCCC
DNA 2: TGGTGGCTACGACGGGATT
B19: GCGAGUG (DNA:RNA)
RNA: B1 RNA with A27G, C28A, C29G, G30U
DNA 1: CAATCTGAATTCCGGTCTCCC
DNA 2: TGGTGGCTACGACGGGATT
B20: GCACCGU (DNA:RNA)
RNA: B1 RNA with G31U
DNA 1: CAATCTGAATTCCGGTCTCCC
DNA 2: TGGTGGCTACGACGGGATT
B21: AGCAUCC (DNA:RNA)
RNA: GGGAGACCGGAAUUCAGAUUGUCCAGCAUCCUUAAAUCCCGUCGUAGCCACCA
DNA 1: CAATCTGAATTCCGGTCTCCC
DNA 2: TGGTGGCTACGACGGGATT
B22: GCAUCCA (DNA:RNA)
RNA: B1 RNA with C28U, G30C, G31A
DNA 1: CAATCTGAATTCCGGTCTCCC
DNA 2: TGGTGGCTACGACGGGATT
B23: AUCCGCA (DNA:RNA)
RNA: B21 RNA with G26U, A28C, U29G, C31A
DNA 1: CAATCTGAATTCCGGTCTCCC
DNA 2: TGGTGGCTACGACGGGATT
B24: GCAUCGU (DNA:RNA)
RNA: B1 RNA with C28U, G31U
DNA 1: CAATCTGAATTCCGGTCTCCC
DNA 2: TGGTGGCTACGACGGGATT
B25: GCAUUGU (DNA:RNA)
RNA: B1 RNA with C28U, C29U, G31U
DNA 1: CAATCTGAATTCCGGTCTCCC
DNA 2: TGGTGGCTACGACGGGATT
B26: AGCAUCG (DNA:RNA)
RNA: B21 RNA with C31G
DNA 1: CAATCTGAATTCCGGTCTCCC
DNA 2: TGGTGGCTACGACGGGATT
B27: GCAUCGA (DNA:RNA)
RNA: B1 RNA with C28U, G31A
DNA 1: CAATCTGAATTCCGGTCTCCC
DNA 2: TGGTGGCTACGACGGGATT
B28: AGCACCG (DNA:RNA)
RNA: B21 RNA with U29C, C31G
DNA 1: CAATCTGAATTCCGGTCTCCC
DNA 2: TGGTGGCTACGACGGGATT
B29: AGGAUGG (DNA:RNA)
RNA: B21 RNA with C27G, C30G, C31G
DNA 1: CAATCTGAATTCCGGTCTCCC
DNA 2: TGGTGGCTACGACGGGATT
B30: UCGUACU (DNA:RNA)
RNA: B21 RNA with A25U, G26C, C27G, A28U, U29A, C31U
DNA 1: CAATCTGAATTCCGGTCTCCC
DNA 2: TGGTGGCTACGACGGGATT
B31: GAGAUGU (DNA:RNA)
RNA: B21 RNA with A25G, G26A, C27G, C30G, C31U
DNA 1: CAATCTGAATTCCGGTCTCCC
DNA 2: TGGTGGCTACGACGGGATT
B32: GGGGAUG (DNA:RNA)
RNA: B1 RNA with C26G, A27G, C28G, C29A, G30U
DNA 1: CAATCTGAATTCCGGTCTCCC
DNA 2: TGGTGGCTACGACGGGATT
B33: GGGGGGA (DNA:RNA)
RNA: B1 RNA with C26G, A27G, C28G, C29G, G31A
DNA 1: CAATCTGAATTCCGGTCTCCC
DNA 2: TGGTGGCTACGACGGGATT
B34: GGGAUGU (DNA:RNA)
RNA: B21 RNA with A25G, C27G, C30G, C31U
DNA 1: CAATCTGAATTCCGGTCTCCC
DNA 2: TGGTGGCTACGACGGGATT
B35: CGGGAUG (DNA:RNA)
RNA: B21 RNA with A25C, C27G, A28G, U29A, C30U, C31G
DNA 1: CAATCTGAATTCCGGTCTCCC
DNA 2: TGGTGGCTACGACGGGATT
B36: GGAUGUU (DNA:RNA)
RNA: B1 RNA with C26G, C28U, C29G, G30U, G31U
DNA 1: CAATCTGAATTCCGGTCTCCC
DNA 2: TGGTGGCTACGACGGGATT

Changes are numbered by the printed parent chain; changes in the protein carry UniProt numbers. The full ranking holds about 16,000 sequences; the median of “ka relative to ugcaugu” is about 0.096, and the highest 2% start at about 0.35. This excerpt belongs to a sample that is enriched for the highest values.

For this experiment, the target named is T1, RBFOX1 RRM RbFoxmut (Fox-RRM*). Briefly: EMSA; HiTS-Eq, 1 nM pool, 10 min; buffer printed only for the single-RNA assays: 10 mM Tris pH 7.5, 150 mM NaCl, 3.4 mM EDTA, 0.001% NP-40, 30 C. To be noted: tags: His6 N-terminal (pET28a); label: 5' 32P. In short, it runs like this: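 A pool of RNA with 7 randomized nucleotides, 5′-radiolabelled and with DNA-annealed flanks, was equilibrated at 1 nM for 10 min in 50 µL with purified RbFox RRM, wild type or mutant, across increasing protein concentrations. Free RNA was separated by 8% native PAGE, excised, reverse-transcribed, barcoded by PCR and sequenced. Relative association constants were obtained from read-count changes of each RNA species versus the control reaction and normalised to the cognate motif.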
In general terms: In EMSA bound probe runs differently from free probe, usually more slowly.
For B1, the binding signal was 0.102 KA relative to UGCAUGU.
The figure for B2 is 0.264 KA relative to UGCAUGU; for B3 it is 0.139 KA relative to UGCAUGU.
The figure for B4 is 0.625 KA relative to UGCAUGU.
For B5 the value was 0.0721 KA relative to UGCAUGU; for B6, 0.351 KA relative to UGCAUGU.
For B7, the binding signal was 0.382 KA relative to UGCAUGU.
For B8 the value was 0.186 KA relative to UGCAUGU.
The figure for B9 is 0.323 KA relative to UGCAUGU.
For B10, the binding signal was 0.454 KA relative to UGCAUGU.
For B11 the value was 0.293 KA relative to UGCAUGU.
As for B12, the binding signal was 0.443 KA relative to UGCAUGU.
For B13 the value was 0.0748 KA relative to UGCAUGU; for B14, 0.0564 KA relative to UGCAUGU.
For B15 the value was 0.0585 KA relative to UGCAUGU; for B16, 0.0808 KA relative to UGCAUGU.
For B17 the value was 0.0817 KA relative to UGCAUGU.
Turning to B18, the binding signal is 0.0781 KA relative to UGCAUGU.
On to B19, for which the binding signal is 0.184 KA relative to UGCAUGU.
The figure for B20 is 0.172 KA relative to UGCAUGU; for B21 it is 0.237 KA relative to UGCAUGU; for B22 it is 0.338 KA relative to UGCAUGU.
As to B23, the binding signal is 0.167 KA relative to UGCAUGU.
For B24 the value was 0.578 KA relative to UGCAUGU; for B25, 0.228 KA relative to UGCAUGU; for B26, 0.437 KA relative to UGCAUGU.
The figure for B27 is 0.675 KA relative to UGCAUGU.
For B28 the value was 0.104 KA relative to UGCAUGU; for B29, 0.177 KA relative to UGCAUGU; for B30, 0.0912 KA relative to UGCAUGU.
B31: the binding signal was 0.15 KA relative to UGCAUGU.
For B32 the value was 0.612 KA relative to UGCAUGU.
The figure for B33 is 0.082 KA relative to UGCAUGU; for B34 it is 0.373 KA relative to UGCAUGU.
For B35 the value was 0.296 KA relative to UGCAUGU; for B36, 0.213 KA relative to UGCAUGU.
